Measured values reported in PubChem BioAssay (NCI).
The panel holds about 79,000 compounds, 15% with a hit somewhere; the sample as a whole holds those more often. Values without a mark were called inactive. Active and inactive are the calls of the source. Rule as the data show it: active = growth inhibition above about 70%; inactive = the rest.

Key:
[1] = NCI Yeast Anticancer Drug Screen. Data for the rad50 strain (AID 155);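 also: 0% = growth of vehicle-only cultures of the same strain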; details: S. cerevisiae rad50 strain growth inhibition; at 50.0 µM; active compounds read high
Summary of the method: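 Vehicle-treated cultures provide the reference for the growth inhibition reported for compound-exposed, repair-deficient yeast.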

[2] = NCI Yeast Anticancer Drug Screen. Data for the mec2-1 strain (AID 157); details: S. cerevisiae mec2-1 strain, at 50.0 µM, active compounds read high
Summary of the method: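 Test agents were screened against the mec2-1 yeast strain, with defined DNA repair or cell cycle alteration. Growth was scored as inhibition against vehicle-only controls.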

[3] = NCI Yeast Anticancer Drug Screen. Data for the sgs1 mgt1 strain (AID 161);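 also: 0% = growth of cultures given vehicle only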; details: S. cerevisiae sgs1 mgt1 strain, at 50.0 µM, active compounds read high
Summary of the method: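 Test agents were incubated with a DNA-repair-mutant yeast strain. Growth was then read and compared against vehicle-treated controls.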

[4] = NCI Yeast Anticancer Drug Screen. Data for the cln2 rad14 strain (AID 165);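 also: 0% = growth equal to vehicle treated cultures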; details: S. cerevisiae cln2 rad14 strain, at 50.0 µM, active compounds read high
Summary of the method: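 Growth of compound-exposed yeast (cln2 rad14 genotype) measured and expressed as inhibition relative to vehicle.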

[5] = NCI Yeast Anticancer Drug Screen. Data for the bub3 strain (AID 167); details: S. cerevisiae bub3 mutant strain, at 50.0 µM, active compounds read high
Summary of the method: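 Mutant yeast screening strain plus compound; vehicle-treated cultures serve as the 0% inhibition reference.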

[6] = NCI Yeast Anticancer Drug Screen. Data for the mlh1 rad18 strain (AID 175); details: S. cerevisiae mlh1 rad18 strain growth inhibition; at 50.0 µM; active compounds read high
Summary of the method: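 In this whole-cell yeast screen, a strain with altered DNA damage repair is challenged with compound, and its growth is measured against matched vehicle-treated controls.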

| SMILES | growth inhibition [1] | growth inhibition [2] | growth inhibition [3] | growth inhibition [4] | growth inhibition [5] | growth inhibition [6] |
| --- | --- | --- | --- | --- | --- | --- |
| CCCC(C)C(=O)OC1CCCCC1C (configuration not stated) | -0.95% | 4.25% | -7.85% | -45.6% | 8.1% | 0.6% |
| Cc1ccc(OCC2OC(n3cnc4c(Cl)nc(N)nc43)CC2Oc2ccc(C)cc2)cc1 (configuration not stated) | 2.3% | -11% | 13.4% | 14.6% | 2.4% | -13.2% |
| CC(C)=NNC=N/C(C#N)=C(\N)C#N | -14.3% | -0.55% | -17.5% | 18% | -9.6% | -24.7% |
| OCC1COc2cc(Cl)c(Cl)cc2O1 (configuration not stated) | 47.8% | 9.65% | 33.3% | 15% | 36.9% | 50.2% |
| NC(=S)N/N=C\c1nccc2ccsc12 | 10.4% | -5.7% | -9.35% | -29.9% | -0.05% | 2.7% |
| CCOC(=O)c1oc2ccc(OC)c3c2c1CCC3 | 2.8% | -1% | 6.3% | 15.4% | 11.6% | 19.6% |
| CC(=O)Nc1ccccc1C(C)=O | 5.45% | -7.25% | -10.2% | 10% | -8.05% | 4.85% |
| CCCCCCC(=O)O | 0.75% | -16.4% | -4.85% | -30.3% | -0.1% | 9.9% |
| Cn1c2ccccc2c2c(-c3ccccc3)cc3c(c21)C(=O)C=CC3=O | -15.3% | -10.6% | 3.8% | 16.2% | -25.9% | 7.95% |
| c1csc(-c2nccc3ccccc23)c1 | 1.6% | 2.3% | -19.2% | 2.2% | 7.7% | 10.6% |
| CCCCNc1nc2c(=O)n(C)c(=O)n(C)c2s1 | -6.3% | -0.6% | -3.1% | -17.4% | -5.9% | 9.75% |
| Fc1ccc(C(=C(c2ccc(F)cc2)c2ccc(F)cc2)c2ccc(F)cc2)cc1 | 45.5% | -15.2% | 36.9% | 9.55% | 0.1% | 7% |
| COc1ccc(-c2cc(-c3ccncc3)[nH]c2-c2nccc3ccccc23)cc1 | 94.2% (active) | 82.7% (active) | 97.3% (active) | 79.5% (active) | 73.7% (active) | 85% (active) |
| CN1CCC(O)(C#N)CC1 | -5.55% | 2% | -13.6% | -42.6% | 10.1% | -2.85% |
| CC(O)c1cccc(C(C)(C)O)c1Sc1c(C(C)(C)O)cccc1C(C)(C)O (configuration not stated) | 13% | 7.8% | 10.1% | -0.75% | 6.25% | -14.6% |
| Cc1ccccc1NC(=O)NNc1ccccc1 | 17% | -0.65% | 7.35% | 10.7% | -2.9% | 3.85% |
| N#CCCOCc1ccccc1 | -46.8% | -23.8% | -1.05% | -3.15% | -15.1% | 0.55% |
| CCCCN=C1NC(N)=NC(C)(C)N1 | -0.1% | -0.35% | -0.75% | -37.5% | -13.3% | -18.9% |
| CC(=O)Oc1ccccc1C1CCCCC1 | -1.7% | -28.6% | -2.5% | 17.2% | -11.9% | 0.9% |
| NC1C(=O)Nc2ccccc21 (configuration not stated) | 1.85% | 5.95% | -5.75% | -1.05% | 8.35% | 4.95% |
| Cc1[nH]n(-c2ccccc2)c(=S)c1C(=O)c1ccccc1 | -11.7% | 1.05% | 2.55% | 1.7% | 2.25% | 0.45% |

| SMILES | growth inhibition [1] | growth inhibition [2] | growth inhibition [3] | growth inhibition [4] | growth inhibition [5] | growth inhibition [6] |
| --- | --- | --- | --- | --- | --- | --- |
| O/N=C1/C2C=CC(C2)C1Cl (configuration not stated) | 1.35% | -5.75% | 11.7% | 13.7% | -10.1% | -16.9% |
| COC1=C(c2ccccc2)P(=O)(Cc2ccccc2)C(C)C1 (configuration not stated) | -6.95% | 12.2% | 24.6% | -9.1% | 48.3% | 1.9% |
| O=C(O)c1[nH]ncc1[N+](=O)[O-] | 24.1% | -4.85% | -5.05% | 11.3% | 11% | 2.8% |
| N#CCN1CCOCCOCCN(CC#N)CCOCCOCC1 | 3.1% | -0.75% | 5.75% | 19.7% | 7.4% | 42.1% |
| Cc1ccc(S(=O)(=O)N(CC(O)c2ccccc2)CC(O)c2ccccc2)cc1 (configuration not stated) | -3.95% | -1.7% | -18.2% | 3.5% | 3.95% | -8% |
| CC(=O)c1sc(-c2nc(C)c(C(=O)/C=C\c3ccc(/C=C\C(=O)c4sc(-c5nc(C)c(C(C)=O)s5)nc4C)cc3)s2)nc1C | -19.3% | -13.4% | -8.7% | -11.6% | 3.95% | -14.4% |
| CC(=O)N[C@@H]1CCC[C@H](NC(C)=O)C1 | -9.75% | -44.4% | -12.7% | -17.1% | 12.7% | -23.9% |
| Cc1ccc(S(=O)(=O)OCC2CC=CCC2COC(=O)c2ccc([N+](=O)[O-])cc2)cc1 (configuration not stated) | 33.5% | -5.55% | 12.1% | 15.1% | 6.6% | 6.4% |
| Cc1cc(=O)[nH]c(N/N=C/c2ccco2)n1 | -20.8% | -48.8% | -16.8% | 6.75% | -33.8% | -15.3% |
| Cn1c(=O)c2[nH]c(/N=N\n3ccc4ccccc43)nc2n(C)c1=O | 2.1% | 21.6% | -5.6% | -8.85% | 24.6% | 4.1% |
| NC(N)=Nc1ccc(CC(N)C(=O)NCC(=O)C(CC(=O)O)c2ncc(NC(=O)C(F)(F)F)o2)cc1 (configuration not stated) | -17.4% | -1.75% | -5.15% | -4% | -19.6% | 7.35% |
| CCCCCC(=O)OC(C)COc1ccccc1 (configuration not stated) | 20.6% | 22.7% | 20.8% | -10.8% | 30.9% | 28.6% |
| CC1C2(C)OC(=N)C(C#N)(C(c3ccco3)O2)C1(C#N)C#N (configuration not stated) | 6.75% | 3.1% | -6.55% | 5.95% | -9.65% | -1.4% |
| O=C(O)/C(=C/c1ccccc1)c1ccccc1 | -9.3% | -45% | -30.3% | -23.1% | -33.5% | 26.8% |
| CSc1cc2c(cc1N)C(=O)c1ccccc1-2 | 12.5% | 2.45% | 7.4% | -24.1% | -13.1% | 12.9% |
| COC(=O)c1ccccc1NC(=NC1CCCCCC1)NS(=O)(=O)c1ccc(C)cc1 | 30.4% | 11.2% | -13.8% | -8.15% | 0.3% | -31.3% |
| OC1C2CCC3C2CC(C(O)(c2ccccc2)c2ccccc2)C13 (configuration not stated) | -0.2% | -23.6% | -8.75% | -13.2% | -50% | -15.4% |
| NC(N)=NCCCCC(=O)Nc1ccc(S(N)(=O)=O)cc1 | 6.15% | -0.65% | -13.2% | -6.15% | -3.75% | -19.2% |
| CCCCCC(=O)OCC(CC)CC | -8.05% | -6.55% | -13.3% | -29.6% | -1.05% | 5.35% |
| NCCc1ccc(O)c(O)c1 | -4.4% | -4.2% | -1.55% | 4.25% | -1.45% | 1.85% |
| CC(C)=C1C(=O)C[C@@]2(C)C[C@H]3OC3(C)CC/C=C(/C)CCC12 (some centres not stated) | 14.9% | 11.7% | 19.8% | 12.9% | 30.2% | -62.5% |
